This assay addresses RUNX1 (UniProt Q01196). Description: RUNX1 binding intensity (PBM fluorescence), RUNX1 alone (arbitrary fluorescence units); higher = stronger binding. The note with it: RUNX1 concentration 2 nM; ETS1 concentration 0 nM. The procedure: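 Cooperative gcPBM on 36-bp genomic probes with neighbouring ETS1 and RUNX1 sites. Recombinant human RUNX1 (2 nM) was incubated alone or with ETS1 (25 nM) and detected with anti-RUNX1 antibody plus Alexa488 secondary. Values are medians over 4 replicate spots; the RUNX1+ETS1 data were normalised to the RUNX1-only data. The probes sit in constant array flanks that are not printed.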
RUNX1, sequence (Q01196 whole entry): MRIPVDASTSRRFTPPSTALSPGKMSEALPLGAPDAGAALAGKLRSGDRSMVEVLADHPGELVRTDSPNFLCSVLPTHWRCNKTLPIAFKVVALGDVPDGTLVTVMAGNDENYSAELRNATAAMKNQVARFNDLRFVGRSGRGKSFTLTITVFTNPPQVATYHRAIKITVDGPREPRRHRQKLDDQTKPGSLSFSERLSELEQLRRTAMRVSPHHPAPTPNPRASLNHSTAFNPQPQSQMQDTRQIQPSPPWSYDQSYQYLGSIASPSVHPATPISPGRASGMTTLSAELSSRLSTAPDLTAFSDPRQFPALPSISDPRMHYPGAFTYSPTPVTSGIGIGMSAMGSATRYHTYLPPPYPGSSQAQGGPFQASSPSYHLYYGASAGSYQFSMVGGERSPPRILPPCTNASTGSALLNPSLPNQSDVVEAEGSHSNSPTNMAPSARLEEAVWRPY
For the sequence CAGAAACATCCCTCCTGCCGCCGCTTTGTGGTACCA, the RUNX1 binding intensity was found to be 983. For CCCACAGGAAATCCCCTGGTCTGTGGCGCCTCTGAT the value was 766; for AATCCAACACTTCCTCCTCCACCGCAGAAAGGCAAC, 1490. The same measure for GACCAATGTAAACAAGGATGTGGGTTCTCCGGCCAC: 785; for AGTTTCTCAGCTTCCTGTGTGGTTTTCTTGATCTGC: 1620; for GGACCCAGCAGAGGATGTGGTTACAGGGCCATGATA: 836.

In the case of TCCTCCATGCAGGAAAACCTCTGTGGTCTGGGAGCT, the RUNX1 binding intensity was determined as 867. For TGACTTCCTCCTCTTCACTAACAGAAACCTCAATTT the value was 1400; for GTAAAAGAGGAAGTAACACCTCCTTGCGGTTGAGAC, 1020. For TAAGTGAATTTCCTGCCCGCCTCCGCCCACAGCGTA the value was 809; for CCGGGAAACACGGGAGAGCGACCGAAACCGCAATCA, 3650; for GAAGCGATATTTCCTCCTGGGGTTGACCGCCCCGTG, 761.

For CATGGTTGTTATTTCCTCACCACAATATGTGACATT, the RUNX1 binding intensity came to 1200. The same measure for CCTGGGCAAGGCCGGATGCCTGTGGCTTCCAGGCTG: 685; for TTCAGAAAAAAAGGAAGTGGTAAATTCTTGCTGATT: 775; for CCAGTACCCCACTTCCTGACCAAACCACAAAGGTCA: 2980.

In turn, AAAGCAAACAGGAAGTGCTGTGGTAACAAGGCCCCA returned an RUNX1 binding intensity of 728. The sequence TTTCGAGAAAACCGGAAGTGCGTGGTCACGCCCCGC came in with an RUNX1 binding intensity of 733. The same measure for CAGTGGCTAAGGATCCGGTGTTGCGGTGATACATGA: 804; for TCCGGAAGTGGCACTGATGGGCGCCTGCGGCGGGGG: 758; for AGGGGAGGAACCAGGAAGTTGTGGTAAACTGTAGCA: 982. GGCTTCCGGCGGGGTACCCTCCTCTGTGGGCGGGGC gave an RUNX1 binding intensity of 841. For CGGGCGAGCGCAGGATGCGGTTGTCGAACGCGCGGC the value was 762; for ACCACACTTCCCAGGAGTCTCTGCGGCCGCGCGGAG, 938; for GTAGAGACAGGAAATTATGTTGGTTTTCTTGCAGAA, 724.

CACTTCCTCCTCGGGGGCCTCAGAAAACCACAGGGC registered an RUNX1 binding intensity of 1110. For GCCCCCGGAAGCTGTCGCCCCGTGCGGTGTGTGCTG the value was 787; for GTTGAGTAGTGACAGGAAGTGACCGCAAGGGGGCGC, 1860; for GCCCCCATGCTTCCTGTTGTGGGAGATGAAGTGTGG, 878.

The sequence AGCCTTAATTACCCGGAAGTGCGGTCCCAGGGACTT gave an RUNX1 binding intensity of 768. For TGACTTCCGGTCCGTAGTGGGGCCTGCGGTGGGAGT the value was 801; for CTCCCACATCCGAAGCGGCGCAACCCACAACAGCCT, 1120; for CCTCCCACCTTGGCAGGAAGCGGTTTATCAGATTAA, 810. For GCTGGGGCAGGAAGCTTCTAGGCCACAGACAGGACG the value was 711; for AACACCACTTCCTACTGTGAAACCACACTGTATTTG, 1200; for CGGCTAGGAAATAAAGAGCCTTCTCTCCGCGGTAGG, 2270.

Take CAGGGCACCTCCTACTTCCCCCCGCAGATAACTACC: the RUNX1 binding intensity is 999. The same measure for GCTAGACAGGAAACAGTGAGCTTCTGTGGGCAGGAG: 758; for GCAGCATTTCCTGACTTCTTCGCCCCTGTGGTTGCA: 850. In turn, GTGCCTTTTCATGTGGGATGTGGCTTCAAGGAGACC returned an RUNX1 binding intensity of 911.

The record behind these values is the supplement of paper PMC10681739.
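Note: Full-length recombinant human RUNX1 bound to double-stranded 36-bp genomic probes on a high-density microarray, scored as Alexa488 fluorescence per spot via anti-RUNX1 antibody, median of four replicate spots.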
